Drawing on PubChem BioAssay AID623870 (Broad Institute, 2012), this text covers inhibition for 43 compounds.

About 2,600 (0.67%) of roughly 390,000 compounds were called active. The sample as a whole holds a higher share of actives than the screen did. Unmarked numbers belong to inactive results.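 The calls were made as follows: active = mean inhibition of replicates at least 50% and at least half of replicates each reaching 50%; inconclusive = half or more replicates reach 50% but mean below 50%; inactive = the rest.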

This assay deals with Transforming acidic coiled-coil-containing protein 3 (Homo sapiens) (UniProt Q9Y6A5). Kind of assay: disruptors of ARNT/TACC3 protein interaction, primary screen, biochemical, AlphaScreen, single concentration (AID 623870).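 Also: 0% = complete ARNT plus TACC3 wells and 100% = ARNT alone without TACC3.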 Particulars: AlphaScreen His-ARNT PAS-B/GST-TACC3 binding, luminescence; at 9.99 µM; hits give high values; TACC3 fragment carries E629A point mutation. On the technique in general: In Alpha technology, singlet oxygen from a donor bead excites a nearby acceptor bead.
For the compound `COc1ccccc1NC(=O)N[C@H]1CC[C@@H](CC(=O)N[C@@H](C)c2ccccc2)O[C@H]1CO`, the inhibition is -7.69%.
As for `Cc1cccc(NC(=S)N(CCN(C)C)C(C)c2ccco2)c1` (stereo not drawn), the figure is -28.1%; as for `CC(C(=O)Nc1ccc(O)c(C(=O)O)c1)N1C(=O)/C(=C/c2cccs2)SC1=S` (stereo not drawn), 55.9% (active).
With `O=C(C[C@@H]1C[C@H]2c3cc(NC(=O)Nc4ccccc4F)ccc3O[C@H]2[C@@H](CO)O1)NCc1ccncc1`, the inhibition is -5.98%.
As for `C[C@H]1CN([C@@H](C)CO)C(=O)Cc2cc(NC(=O)Nc3cccc4ccccc34)ccc2O[C@@H]1CN(C)C`, the figure is -6.19%.
As for `COc1ccccc1C(=O)Nc1ccc2c(c1)C(=O)N(C)C[C@@H](OC)[C@@H](C)CN(C)[C@H](C)CO2`, the figure is 5.81%.
As to `COc1ccc(CN(C)C[C@H]2Oc3c(NC(=O)c4ccncc4)cccc3C(=O)N([C@H](C)CO)C[C@@H]2C)cc1`, the inhibition is -4.67%.
For `CCCNC(=O)[C@H]1[C@H](CO)[C@H]2Cn3c(ccc(C4=CCCC4)c3=O)[C@H]2N1C(=O)CC` the value was -1.64%; for `Cc1nnc(N/N=C/c2ccccn2)[nH]c1=O`, 61.4% (active).
As for `Cc1noc(C)c1NC(=O)Nc1cccc2c1O[C@H](CN(C)C(=O)Nc1c(C)noc1C)[C@@H](C)CN([C@@H](C)CO)C2=O`, the figure is 2.88%; as for `CCC(=O)N1C[C@H]2[C@@H](c3ccccc31)[C@H](CO)N2Cc1ccccc1F`, -4.33%.
As for `CNC[C@@H]1OCCCC[C@H](C)Oc2ccc(NS(=O)(=O)c3ccc(F)cc3)cc2C(=O)N([C@@H](C)CO)C[C@@H]1C`, the figure is -1.03%; as for `COc1ccc(S(=O)(=O)N(C)C[C@@H]2OCCCC[C@@H](C)Oc3ccc(NS(C)(=O)=O)cc3C(=O)N([C@H](C)CO)C[C@@H]2C)cc1`, -15.8%; as for `CO[C@@H]1CN(C)C(=O)c2ccc(NC(=O)Nc3c(C)noc3C)cc2OC[C@@H](C)N(C(=O)Nc2cccc(Cl)c2)C[C@H]1C`, 4.61%.
For `CCC(=O)N(C)C[C@H]1Oc2cc(-c3ccccc3F)ccc2S(=O)(=O)N([C@H](C)CO)C[C@@H]1C`, the inhibition is -1.89%.
For the compound `O=C(CCNC(=O)c1ccccc1)NN=Cc1ccc(Br)o1`, the inhibition was 0.9%.
For `C/C=C/c1ccc([C@H]2[C@@H](CO)N(S(C)(=O)=O)[C@@H]2CN(C)C(=O)CC)cc1` the value was 7.87%; for `C[C@@H]1CN([C@H](C)CO)S(=O)(=O)c2ccc(-c3cncnc3)cc2O[C@H]1CN(C)C(=O)Cc1ccccc1`, -17%; for `CC[C@]1(O)CC2CN(CCc3c([nH]c4ccccc34)[C@@](C(=O)OC)(c3cc4c(cc3OC)N(C=O)[C@H]3[C@@](O)(C(=O)OC)[C@H](OC(C)=O)[C@]5(CC)C=CCN6CC[C@]43[C@@H]65)C2)C1` (stereo partly drawn), 52.9% (active).
Regarding `COc1ccc(S(=O)(=O)N(C)C[C@H]2OCCCC[C@@H](C)Oc3ccc(NC(=O)CCC(F)(F)F)cc3C(=O)N([C@@H](C)CO)C[C@H]2C)cc1`, the inhibition is -1.27%.
`Cc1cc(C)nc(N/N=C/c2c(CO)cnc(C)c2O)n1`: the inhibition was 63% (active).
As for `C[C@H](CO)N1C[C@H](C)[C@H](CN(C)C(=O)C2CCOCC2)Oc2ncc(-c3ccccc3)cc2C1=O`, the figure is -4.96%.
As for `COc1ccccc1-c1ccc([C@@H]2[C@@H](CO)N3CCCCN(C(=O)c4ccncc4)C[C@@H]23)cc1`, the figure is -0.716%; as for `CO[C@H]1CN(C)C(=O)c2ccc(NC(=O)C3CC3)cc2OC[C@H](C)N(CCc2ccccc2)C[C@H]1C`, -7.12%; as for `Cc1cccc(-n2cnc(C(=O)NNC(=S)Nc3ccccc3)c2)n1`, 70.3% (active).
For `COc1cccc(C(=O)Nc2ccc3c(c2)C(=O)N(C)[C@@H]2CC[C@H](CC(=O)NCC4CC4)O[C@@H]2CO3)c1` the value was -14.2%; for `O=S(=O)(N[C@@H]1CC[C@@H](CCn2cc(-c3ccccn3)nn2)O[C@@H]1CO)c1cccc(Cl)c1`, 69.9% (active); for `CC[C@]1(O)C[C@@H]2CN(CCc3c([nH]c4ccccc34)[C@@](C(=O)OC)(c3cc4c(cc3OC)N(C)[C@H]3[C@@](O)(C(=O)OC)[C@H](OC(C)=O)[C@]5(CC)C=CCN6CC[C@]43[C@@H]65)C2)C1`, 16%.
Regarding `C[C@@H]1CN([C@@H](C)CO)C(=O)c2cc(NC(=O)Cc3ccccc3)ccc2O[C@@H](C)CCCCO[C@H]1CN(C)C(=O)Nc1cccc2ccccc12`, the inhibition was 1%.
As for `CCOc1cccc(/C=N/NC(=S)NCCN2CCOCC2)c1O`, the figure is 64.9% (active); as for `CC(=O)N1[C@@H](CO)[C@H](c2ccccc2)[C@@H]1CN(C)C(=O)CN1CCOCC1`, -11.7%; as for `COc1ccccc1NC(=O)N[C@H]1CC[C@H](CCNC(=O)Cc2ccccn2)O[C@@H]1CO`, 6.44%.
In the case of `CCN(/N=C/c1ccccc1)c1cc(=O)n(C)c(=O)[nH]1`, the inhibition was 6.16% (active).
As to `COc1ccccc1Nc1nc(N)nc(CSC(=S)N2CCOCC2)n1`, the inhibition was 0.944%.
For `C[C@H](CO)N1C[C@H](C)[C@H](CN(C)C)Oc2ccc(NC(=O)Cc3ccccc3)cc2CC1=O` the value was -9.42%; for `CO[C@H]1CN(C)C(=O)c2cc(NC(=O)C3CCOCC3)ccc2OC[C@@H](C)N(Cc2cccnc2)C[C@@H]1C`, -4.49%.
As for `Cc1ccc(S(=O)(=O)Nc2ccc3c(c2)C(=O)N([C@H](C)CO)C[C@H](C)[C@H](CN(C)C(=O)NC(C)C)OCCCC[C@@H](C)O3)cc1`, the figure is -2.46%; as for `C[C@@H]1CN([C@@H](C)CO)C(=O)c2cccc(NS(=O)(=O)c3cn(C)cn3)c2O[C@H]1CN(C)Cc1ccc(Cl)c(Cl)c1`, 4.82%.
As for `O=C(NCCCn1ccnc1)c1cc(-c2ccccc2)on1`, the figure is 1.74%; as for `C[C@@H]1CN([C@@H](C)CO)C(=O)c2cc(NS(=O)(=O)c3cccs3)ccc2O[C@H]1CN(C)CC1CCCCC1`, 54.3% (active); as for `CCCNC(=O)C[C@H]1CC[C@H]2[C@@H](COC[C@@H](O)CN2C(=O)Nc2ccc(Cl)c(Cl)c2)O1`, -0.599%.
Regarding `Oc1ccc(N=Nc2nccs2)c(O)c1`, the inhibition was 80.9% (active).
As for `O=C(CN1C(=O)COc2ccc(Cl)cc21)Nc1ccc(N2CCOCC2)cc1`, the figure is 2.76%.

One may read the inhibition as the change of the read-out against control, counted positive when it falls.
